Results reported in PubChem BioAssay (Tox21).
Results filed as inconclusive are left out. A call without a number means that no potency is given here. Activity calls are given as the source filed them. Unless noted, calls follow the shape of the dose curve; as a rule, active = well fitted curve in the direction sought with a large enough effect in the repeat runs; inconclusive = weak or mixed curves; inactive = no such curve, though single readings can be large; an effect the other way counts as inactive or inconclusive.

target: Thyrotropin-releasing hormone receptor (Homo sapiens) (UniProt P34981); assay: qHTS assay to identify small molecule agonists of the thyrotropin-releasing hormone receptor (TRHR) signaling pathway (AID 1346891; calls by dose curve;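 also: HEK293 cells expressing TRHR with calcium dye readout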); settings: TRHR-HEK293 calcium fluorescence, agonist mode; series mostly up to 57.6 µM
Sequence (P34981 whole entry, looked up): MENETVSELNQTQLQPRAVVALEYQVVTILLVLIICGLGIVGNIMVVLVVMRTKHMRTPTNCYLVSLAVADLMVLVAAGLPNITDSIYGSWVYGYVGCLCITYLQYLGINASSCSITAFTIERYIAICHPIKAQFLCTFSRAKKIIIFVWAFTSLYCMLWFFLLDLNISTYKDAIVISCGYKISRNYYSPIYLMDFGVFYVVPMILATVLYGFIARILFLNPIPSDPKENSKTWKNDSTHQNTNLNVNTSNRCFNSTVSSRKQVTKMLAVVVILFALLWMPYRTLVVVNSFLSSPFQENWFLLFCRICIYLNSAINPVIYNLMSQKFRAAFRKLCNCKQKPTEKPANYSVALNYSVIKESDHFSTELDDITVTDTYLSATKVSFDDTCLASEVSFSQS
How it was run: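 In 1536-format, 1500 TRHR-Hek293 cells per well grew 18 h, took up calcium dye for 2 h at 37 °C, received compound, and were read kinetically; 15-point titrations, triplicates.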

Compound | Potency
CCCCCCCCOC(=O)c1ccc(C(=O)OCCCCCCCC)c(C(=O)OCCCCCCCC)c1 | inactive
C[N+](C)(C)CCCl | inactive
CC(Cl)Cl | inactive
C[C@@H]1CC[C@H]2[C@@H](C)C(=O)O[C@@H]3O[C@@]4(C)CC[C@@H]1[C@]32OO4 | inactive
CCBr | inactive
CCOP(O)OCC | inactive
CC(C)(OO)c1ccccc1 | inactive
CC(C)(CCl)C(=O)Cl | inactive
C=CC(=O)OCC(C)O (centres undefined) | inactive
C[C@H]1CNCCc2ccc(Cl)cc21 | inactive
CCC(Br)(CC)C(=O)NC(N)=O | inactive
COC(C)(C)CCC[C@H](C)C/C=C/C(C)=C/C(=O)OC(C)C | inactive
Clc1cc(C(Cl)(Cl)Cl)cnc1Cl | inactive
CCCCNP(N)(N)=S | inactive
CC(=O)[C@H]1CC[C@H]2[C@@H]3CC[C@H]4C[C@](C)(O)CC[C@]4(C)[C@H]3CC[C@]12C | inactive
Cc1cc(=O)[nH]o1 | inactive
O=C(O)COc1ccc(Cl)cc1 | inactive
CNC(C)Cc1ccccc1OC (centres undefined) | inactive
CCCCCC[N+](=O)[O-] | inactive

system: not listed separately; assay: Human pregnane X receptor (PXR) small molecule agonists, qHTS cell viability counter screen (AID 1346977); settings: PXR-Luc HepG2 viability, CellTiter-Fluor, 24 h; series mostly up to 92.4 µM; also: nearly all actives have a fitted effect of over 50% in size
How it was run: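 Readout is CellTiter-Fluor fluorescence from PXR-Luc HepG2 cells. Plated cells rested 5hr, then were treated with compounds for 24hr at 37C and 5% CO2, with reagent present during the last hour.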

Compound | Potency
CCCCCCCCOC(=O)c1ccc(C(=O)OCCCCCCCC)c(C(=O)OCCCCCCCC)c1 | inactive
CC(C)O.CC(C)O.OCCN(CCO)CCO.OCCN(CCO)CCO.[Ti] | inactive
C=CCN1CC[C@]23c4c5ccc(O)c4O[C@H]2C(=O)CC[C@@]3(O)[C@H]1C5 | inactive
CCOC(=O)C(Cl)C(C)=O (centres undefined) | inactive
CC1C(=O)C[C@]2(C(C)C)C[C@H]12 (some centres undefined) | inactive
CC/C(=N\OC/C=C/Cl)C1=C(O)CC(C2CCOCC2)CC1=O (centres undefined) | inactive
CC(C)(CCl)C(=O)Cl | inactive
C[C@H]1CNCCc2ccc(Cl)cc21 | inactive
CCC(Br)(CC)C(=O)NC(N)=O | inactive
COC(C)(C)CCC[C@H](C)C/C=C/C(C)=C/C(=O)OC(C)C | inactive
C#CCOC(C(=O)OCCN(C)C)(c1ccccc1)c1ccccc1 | inactive
O=S(=O)(Cl)c1ccccc1 | inactive
O=C(O)COc1ccc(Cl)cc1 | inactive
ClCc1ccccc1 | inactive

system: not listed separately; assay: Caspase-3/7 induction in HepG2 cells by small molecules, qHTS assay (AID 1346978); settings: HepG2 caspase-3/7 activation, Caspase-Glo luminescence, 17 h; series mostly up to 92.4 µM; also: nearly all actives have a fitted effect of over 15% in size
How it was run: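 Wild-type HepG2 cells (2,000/well) were settled 5 h at 37 C, 5% CO2, then exposed to compounds in DMSO for 17 h. Caspase-3/7 activity was read by luminescence 30 min after adding Caspase-Glo 3/7 reagent at room temperature.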

Compound | Potency
CCCCCCCCOC(=O)c1ccc(C(=O)OCCCCCCCC)c(C(=O)OCCCCCCCC)c1 | inactive
CC(C)O.CC(C)O.OCCN(CCO)CCO.OCCN(CCO)CCO.[Ti] | inactive
C[N+](C)(C)CCCl | inactive
C=CCN1CC[C@]23c4c5ccc(O)c4O[C@H]2C(=O)CC[C@@]3(O)[C@H]1C5 | inactive
CC(Cl)Cl | inactive
C=COC(C)=O | inactive
COC(=O)c1cncn1C(C)c1ccccc1 (centres undefined) | inactive
Clc1cc(Cl)c(Cl)c(Cl)c1 | inactive
C[C@@H]1CC[C@H]2[C@@H](C)C(=O)O[C@@H]3O[C@@]4(C)CC[C@@H]1[C@]32OO4 | inactive
CCBr | inactive
CCOP(O)OCC | inactive
CC(C)(OO)c1ccccc1 | inactive
CC/C(=N\OC/C=C/Cl)C1=C(O)CC(C2CCOCC2)CC1=O (centres undefined) | inactive
CC(C)(CCl)C(=O)Cl | inactive
C=CC(=O)OCC(C)O (centres undefined) | inactive
CCOS(C)(=O)=O | inactive
C[C@H]1CNCCc2ccc(Cl)cc21 | inactive
CCC(Br)(CC)C(=O)NC(N)=O | inactive
COC(C)(C)CCC[C@H](C)C/C=C/C(C)=C/C(=O)OC(C)C | inactive
O=S(=O)(Cl)c1ccccc1 | inactive
Cc1cc(=O)[nH]o1 | inactive
O=C(O)COc1ccc(Cl)cc1 | inactive
CNC(C)Cc1ccccc1OC (centres undefined) | inactive
CCN(C)N=O | inactive
O=S1OC[C@@H]2[C@H](CO1)[C@]1(Cl)C(Cl)=C(Cl)[C@@]2(Cl)C1(Cl)Cl (some centres undefined) | inactive
CCCCCC[N+](=O)[O-] | inactive
